In PubChem BioAssay (Tox21):
“And” between values parts separate entries of the source, which are not always exact repeats. Identical values can stand only once. Unmarked numbers belong to inactive results. Results filed as inconclusive are left out. Entries that show only a call come without a potency. Some structures have more than one record in an assay (separate samples or runs), and their calls can disagree. The source made the active and inactive calls. Unless noted, the call rests on the fitted dose curve; in most records, active means well fitted curve in the direction sought with a large enough effect in the repeat runs; inconclusive means weak or mixed curves; inactive means no such curve, though single readings can be large; an effect the other way counts as inactive or inconclusive.

Columns and labels:
[1] = qHTS assay to identify small molecule antagonists of the progesterone receptor (PR) signaling pathway - cell viability counter screen (AID 1346798); further: series mostly up to about 92 µM; nearly all actives have a fitted effect of over 50% in size
In short: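 CellTiter-Glo luminescence; PR-UAS-bla HEK293T, 3,000 cells/well; compound + R5020, 16 hr, 37C/5% CO2; 30 min RT before read.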

[2] = qHTS assay to identify small molecule agonists of the progesterone receptor (PR) signaling pathway - cell viability counter screen (AID 1346799; calls by dose curve; further: nearly all actives have a fitted effect of over 45% in size)
In short: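 In parallel with the beta-lactamase readout, cytotoxicity toward PR-UAS-bla HEK293T cells was measured by CellTiter-Glo luminescence following 16 hr compound incubation in 2% charcoal-stripped FBS medium.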

[3] = qHTS assay to identify small molecule agonists of the TGF-beta/Smad signaling pathway - cell viability counter screen (AID 1346829); further: top concentration of the series differs between compounds; nearly all actives have a fitted effect of over 45% in size
In short: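 SBE-bla HEK 293T cells plated overnight, compound exposure 5 hr at 37 C. Viability read in the same wells by CellTiter-Glo luminescence after 30 min at room temperature, following the beta-lactamase read.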

[4] = qHTS assay to identify small molecule agonists of the TGF-beta/Smad signaling pathway (AID 1346859; active means well fitted activation curve with a large enough effect in the signal ratio in the repeat runs, not every such curve was filed as active; the % refers to the signal ratio; further: series mostly up to about 77 µM)
In short: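 After overnight seeding, SBE-bla HEK 293T cells are dosed with compounds in DMSO and kept 5 hr at 37 C, 5% CO2. LiveBLAzer-type FRET substrate is then applied for 2 hr at room temperature.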

[5] = molecular target: Thyrotropin-releasing hormone receptor (Homo sapiens) (UniProt P34981); assay: qHTS assay to identify small molecule antagonists of the thyrotropin-releasing hormone receptor (TRHR) signaling pathway (AID 1346877; active means well fitted inhibition curve with a large enough effect in the repeat runs, not every such curve was filed as active; further: series mostly up to about 51 µM)
In short: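 HEK293/TRHR cells, 18 h, 37 °C; Ca2+ dye 2 h; cpd 5 min RT; TRH 1 nM final; fluorescence read 3 min, 1 s intervals; 15 concs, triplicate.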

[6] = Human pregnane X receptor (PXR) small molecule agonists, qHTS cell viability counter screen (AID 1346977); further: nearly all actives have a fitted effect of over 50% in size; further: potency means the concentration at half of the fitted maximal effect
In short: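 Viability counter screen: CellTiter-Fluor signal in PXR-Luc HepG2 cells, 24hr compound exposure, 37C, 5% CO2.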

[7] = Caspase-3/7 induction in HepG2 cells by small molecules, qHTS assay (AID 1346978); further: nearly all actives have a fitted effect of over 15% in size
In short: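 Wild-type HepG2 cells, 2,000/well, settled 5 hr at 37 C and 5% CO2, then compound-treated for 17 hr; caspase-3/7 activity read by luminescent Caspase-Glo 3/7 after 30 min at room temperature.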

[8] = Caspase-3/7 induction in CHO-K1 cells by small molecules, qHTS cell viability counter screen (AID 1346979); further: nearly all actives have a fitted effect of over 35% in size
In short: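 Viability readout by fluorescence (CellTiter-Fluor) on wild-type CHO-K1 cells exposed for 16hr at 37C and 5% CO2 to compounds delivered in DMSO; reagent incubated 1hr before reading.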

[9] = molecular target: Thyrotropin-releasing hormone receptor (Homo sapiens) (UniProt P34981); assay: qHTS assay to identify small molecule agonists of the thyrotropin-releasing hormone receptor (TRHR) signaling pathway (AID 1346891; calls by dose curve;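 further: HEK293 cells expressing TRHR with calcium dye readout; series mostly up to about 58 µM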)
In short: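 Compounds were tested as agonists at 15 concentrations, in triplicate, on TRHR-Hek293 cells; calcium-sensitive dye fluorescence was recorded for 3 min following addition.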

Sequence of Thyrotropin-releasing hormone receptor (Homo sapiens) (P34981 whole entry, looked up): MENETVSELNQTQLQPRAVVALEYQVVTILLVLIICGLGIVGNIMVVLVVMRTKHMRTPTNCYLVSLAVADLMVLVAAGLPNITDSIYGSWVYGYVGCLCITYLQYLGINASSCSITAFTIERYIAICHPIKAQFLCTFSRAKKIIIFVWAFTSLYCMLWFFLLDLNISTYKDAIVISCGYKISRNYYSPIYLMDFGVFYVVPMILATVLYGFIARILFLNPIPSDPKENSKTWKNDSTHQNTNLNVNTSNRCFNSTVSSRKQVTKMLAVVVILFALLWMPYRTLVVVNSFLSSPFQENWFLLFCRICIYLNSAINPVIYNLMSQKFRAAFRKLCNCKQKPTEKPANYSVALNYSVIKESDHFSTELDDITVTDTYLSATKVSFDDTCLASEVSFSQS

Compound | Potency [1] | Potency [2] | Potency [3] | outcome [4] | Potency [5] | Potency [6] | Potency [7] | Potency [8] | activity change, negative = cytotoxicity [1] | activity change, negative = cytotoxicity [3] | activity, negative = inhibition [5] | activation [9] | activity change, negative = cytotoxicity [6] | caspase activation [7] | activity change, negative = cytotoxicity [8]
CCCCCC1=CCCC1=O | inactive | inactive | inactive | inactive | inactive | inactive | inactive | inactive |  |  |  |  |  |  | 
c1ccc(OCCOc2ccccc2)cc1 | inactive | inactive | inactive | inactive |  | inactive | inactive | inactive |  |  |  |  |  |  | 
CCN(CC)CCCC(C)Nc1ccnc2cc(Cl)ccc12 (stereo not given) |  |  |  |  |  | 13 µM (active) |  |  | 3.8% [at 8.39 µM] | -0.0742% [at 6.97 µM] and -3.92% [at 15.8 µM] | 0.384% [at 4.65 µM] and -4.99% [at 10.5 µM] | 0.225% [at 5.23 µM] and -0.0196% [at 11.8 µM] | -20.8% [at 8.39 µM] | 1.19% [at 8.39 µM] and -0.361% [at 19 µM] | -0.939% [at 8.39 µM] and -3.64% [at 19 µM]
CC(C)c1ccc(S(=O)(=O)O)cc1 | inactive | inactive | inactive | inactive |  | inactive | inactive | inactive |  |  |  |  |  |  | 
